The structures appear in SMILES notation. About 22,000 (6.9%) of roughly 320,000 compounds were called active. Entries that show only a call come without a potency. Not shown: some 27% with an inconclusive outcome. Calls come from the whole dose curve; as a rule, active = well fitted inhibition curve with a large enough effect; inconclusive = small, poorly fitted or top-dose-only effect, or another doubt; inactive = no such curve, though single readings can be large or run the other way. Only a selection was taken, and actives are over-represented in it overall. Where a SMILES comes first, the peptide text is derived from it. [ ]: non-standard residue; d: D form. The star is where a group is joined. PhAc = O=C(Cc1ccccc1)*
Potency is the fitted concentration of half-maximal effect.

A short description of this experiment: Primary qHTS for delayed death inhibitors of the malarial parasite plastid, 96 hour incubation. To be noted: P. falciparum luciferase reporter growth; series mostly up to 28.7 µM. In short, it runs like this:
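Luminescence readout: decreased luciferase signal marks inhibited growth of reporter-expressing P. falciparum in infected red cells (2% hematocrit, 0.05% parasitemia final), exposed to compound two generations (96 h, 37 C, 5% CO2).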
On the technique in general: Quantitative high-throughput screening tests each substance at several concentrations.
For `Cc1cc(=O)oc2c(C)c(OCC(=O)N3CCN(Cc4ccc5c(c4)OCO5)CC3)ccc12`, the Potency result is “inactive”. Under `COc1ccc(CNC(=O)COc2ccccc2C(=O)c2cnn(-c3ccccc3)c2)cc1OC` stands “inactive”. Under `CCOc1ccc(CN2CCN(CCCc3ccccc3)C(CCO)C2)cc1` (stereo not given) stands “inactive”; under `CCOC(=O)c1sc(NC(=O)C2CSC3(C)CCC(=O)N23)nc1C` (stereo not given), “inactive”.

`O=C(c1n[nH]c2c1CCC2)N1CCCC(Nc2cccc(F)c2)C1` (stereo not given): the Potency entry was “inactive”.

For `O=C1[C@H]2[C@@H](c3ccc(F)cc3)N3C(=O)N(c4ccc(C(F)(F)F)cc4)C(=O)[C@@]3(Cc3ccccc3)[C@H]2C(=O)N1C1CCCCC1`, the Potency is 5.22 µM (active). On to `CC1=C(C(N)=O)C(c2ccc(Br)cc2)n2ncnc2N1` (stereo not given), for which the Potency entry was “inactive”. As to `CCOC(=O)c1ccc(NC(=O)CSc2ncccn2)cc1`, the Potency result was “inactive”. For `Nc1nc(SCC(=O)NCCN2CCOCC2)nc2sc3c(c12)CCC3`, the Potency was 13.1 µM (active). `c1ccc(-n2cccc2)c(N2CCCCC2)c1`: the Potency result is “inactive”. As for `O=c1c2ccccc2nnn1CSc1nnnn1-c1ccccc1`, the Potency entry is “inactive”. As for `Cc1ccc(C(CNC(=O)Nc2ccccc2)N2CCN(C)CC2)cc1` (stereo not given), the Potency entry is “inactive”. For `C[C@@H](NC(=O)[C@@H]1Cc2ccccc2CN1)C(=O)NC1CCCC1`, the Potency entry was “inactive”. Then `Cc1ccc(F)cc1S(=O)(=O)Nc1cccc(C(=O)N2CCCC(C(N)=O)C2)c1` (stereo not given), with “inactive”.

`CC(C)OC(=O)c1sc2nc3c(cc2c1N)C(=O)CCC3`: the Potency was 5.22 µM (active). As to `CCN(CC(=O)Nc1c(F)cccc1F)C(=O)C1CCC1`, the Potency result is “inactive”. Then `CC(=O)N(C)c1ccc(NC(=O)C(F)(F)F)cc1`, with “inactive”; and `C1=C(CCNc2ncnc3c2cnn3-c2ccccc2)CCCC1`, with 0.104 µM (active). Then `CCc1cccc(C)c1NC(=O)COC(=O)CC1CCCC1`, with “inactive”; and `Cc1ccccc1CNC(=O)CCC(=O)N1Cc2ccccc2Oc2ncccc21`, with 11.7 µM (active).

For the compound `CC(=O)Nc1ccc(NC(=S)NC(=O)/C=C/c2ccccc2)cc1`, the Potency entry is “inactive”. Then `CC(=O)Nc1ccc(NC(=O)C2CCCN2S(=O)(=O)c2cccc(C(F)(F)F)c2)cc1` (stereo not given), with “inactive”; and `Cc1ccc(Oc2nc3ccccc3n3c(C)nnc23)cc1`, with “inactive”; and `CCOC(=O)N1CCC(NC(=O)Cc2cn(C)c3ccccc23)CC1`, with “inactive”. Take `Cc1csc(NC(=O)CSc2nc(=O)cc(N)n2-c2ccc(F)cc2)n1`: the Potency entry is “inactive”. Under `C/C(=N\NC(=O)Cc1ccccc1[N+](=O)[O-])c1cccnc1` stands “inactive”; under `O=C1C=CC(=O)N1c1ccc(N2CCCCC2)cc1`, “inactive”. Under `CCOC(=O)c1c(NC(=O)c2ccc(N3CCOCC3)c([N+](=O)[O-])c2)sc(C)c1C` stands “inactive”. Then `Nc1c(N(Cc2ccco2)C(=O)c2cccc(F)c2)c(=O)[nH]c(=O)n1Cc1ccccc1`, with “inactive”; and `COc1ccccc1NC(=O)CSc1nc2sc3c(c2c(=O)n1-c1ccccc1)CCN(C)C3`, with 1.65 µM (active). In the case of `Cc1ccc(CSCC2Nc3ccc(C(=O)N4CCN(c5ccc(F)cc5)CC4)cc3NC2=O)cc1` (stereo not given), the Potency entry is “inactive”. For the compound `COC(=O)c1ccc([C@@H](O)[C@H](C)C(=O)CC(=O)OC(C)(C)C)cc1`, the Potency entry was “inactive”. Under `O=C(O[C@H]1[C@H](Cc2ccccc2)NS(=O)(=O)[C@H]2C[C@@H]3C=C[C@]12O3)c1ccc([N+](=O)[O-])cc1` stands “inactive”. With `CCCCCCn1c(CN2CCCC(C)C2)nc2c1c(=O)n(C)c(=O)n2C` (stereo not given), the Potency entry was “inactive”. Then `O=C(CCCN1C(=O)CCC1=O)Nc1ccc(Cl)c(C(F)(F)F)c1`, with 2.08 µM (active); and `COc1ccc(N(C)S(=O)(=O)c2cccc3nsnc23)cc1`, with “inactive”; and `CCc1ccccc1NC(=O)/C(=C/c1ccccc1)c1ccccc1`, with 8.28 µM (active). Regarding `Cc1cc(-c2ccc(S(=O)(=O)N3CCc4ccccc4C3)s2)on1`, the Potency result is “inactive”.

On to `CCCCn1c(N)c(N(CCC(C)C)C(=O)CC2OC(=O)c3ccccc32)c(=O)[nH]c1=O` (stereo not given), for which the Potency was 4.65 µM (active). On to `CCOC(=O)N1CCN(Cc2nc3cc(NC(C)=O)ccc3n2C)CC1`, for which the Potency entry was “inactive”. Under `CC1CCN(C(=O)Cn2nnnc2CN2CCOCC2)CC1` stands “inactive”; under `COc1cccc(CSc2nc3nc(C)cc(C)n3n2)c1`, “inactive”; under `CC(=O)N1CCN(C(=O)Nc2cccc(C(F)(F)F)c2)CC1`, “inactive”. Turning to `CCCCCNC(=O)c1cccnc1SCC(=O)Nc1ccccc1OC`, the Potency result was “inactive”. Then `CCn1cc(C(=O)NCc2ccc3c(c2)OCO3)c2cc(OC)c(OC)cc2c1=O`, with “inactive”. With `CC(C)C[C@@H](NC(=O)[C@H]1CCCN1C(=O)Cc1ccccc1)C(N)=O` (PhAc-[dP]-[dL]-NH2), the Potency entry was “inactive”. Then `Cc1ccc(N2CC(C(=O)N3CCC4(CC3)CC(=O)c3ccccc3O4)CC2=O)cc1C` (stereo not given), with 11.7 µM (active). Under `O=c1oc2ccccc2c(CNc2ccccc2)c1[N+](=O)[O-]` stands “inactive”; under `CCOc1ccc(NC(=O)C/C(C)=N/NC(=O)Cc2cccs2)cc1`, “inactive”; under `COc1ccc(-c2nnc(SCC(=O)c3ccco3)n2-c2ccccc2)cc1`, “inactive”. Under `COc1ccc(CC2(CO)CCN(Cc3cnn(C)c3)CC2)cc1` stands “inactive”; under `Cc1[nH]c2ccccc2c1C(=O)C(C)Sc1nnc(C2CC2)o1` (stereo not given), 4.15 µM (active). For `Cc1ccc(C2CC(c3cccc(NS(C)(=O)=O)c3)=NN2S(C)(=O)=O)cc1` (stereo not given), the Potency entry was “inactive”. Turning to `Cc1cccc2sc(N(CCCN(C)C)C(=O)CCS(=O)(=O)c3ccccc3)nc12`, the Potency entry is “inactive”. For `Cc1ccc(S(=O)(=O)NCC(=O)N(CC(=O)NCC2CCCO2)c2cccc(F)c2)cc1` (stereo not given), the Potency result was “inactive”. As to `Cc1cccc(NC(=O)/C=C/c2ccc3c(c2)OCO3)n1`, the Potency was 9.28 µM (active). Under `O=C(/C=C/Nc1ccccc1OC(F)(F)F)C(F)(F)F` stands “inactive”.

On to `C[C@@H](NC(=O)c1nc[nH]c1C(=O)N1CCN(C(=O)OC(C)(C)C)CC1)c1ccccc1`, for which the Potency entry was “inactive”. Under `CNc1nc(SC)nc(N(C#N)CC(=O)OC)n1` stands 8.28 µM (active). With `CCOC(=O)C1CCN(S(=O)(=O)c2ccc3c(c2)N(C)C(=O)CC(=O)N3C)CC1`, the Potency result was “inactive”. Regarding `COC(=O)c1ccc(S(=O)(=O)NCc2ccccc2)n1C`, the Potency entry was “inactive”. Under `COC(=O)C1=C(O)/C(=C/c2ccc(OCC(=O)Nc3ccccc3)cc2)N=C1C` stands “inactive”; under `CCN(CC(=O)Nc1ccc(NC(C)=O)cc1)C(=O)C1CC(=O)N(Cc2ccc(C)cc2)C1` (stereo not given), “inactive”; under `Cc1cc(OCCN2CCCC2)ccc1C(C)C`, “inactive”. Consider `O=C(CCc1ccccc1)Nc1cccc(-c2nnc(-c3ccco3)o2)c1`, for which the Potency entry is “inactive”.
